# Source: PubChem BioAssay AID1063 (University of Pittsburgh Molecular Library Screening Center, 2008)
# About 18,000 (9%) of roughly 200,000 compounds were called active. What follows is part of a selection rich in actives, with near analogues and random picks from the rest. Values without a mark were called inactive. Cut-off read from the data, not from the text of the source: active = inhibition above about 50%; inactive = the rest.
# Assay: antileishmanial activity against promastigotes – primary screen (AID 1063);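 note: promastigotes grown with compound for 44 hours at 28 °C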
# Settings: Leishmania major promastigotes, resazurin fluorescence viability; at 10 µM; stronger effect = higher value
row,Structure (SMILES),inhibition
1,CSc1ccc(S(=O)(=O)NCc2ccc(Cl)cc2)cc1,-1.27%
2,CCN(CC)c1ccc(/C=N/Nc2nc(C)cc(=O)[nH]2)cc1,-1.36%
3,O=C(CCNS(=O)(=O)c1ccc(Br)s1)NCc1ccccc1Cl,15.3%
4,N/C(=N\OC(=O)CC1CCCCC1)c1ccccc1,57.8% (active)
5,Cc1ccc(-n2c(C)cc(/C=N\NC(=O)CC(=O)NC(C)C)c2C)cc1,-3.17%
6,COc1cc(/C=C/C(=O)O)cc(S(=O)(=O)Nc2ccccc2SC)c1OC,46.9%
7,C/C=C/C=C/C(=O)OCC(=O)Nc1ccc(Cl)cc1,0.85%
8,CNC(=O)COc1ccc(S(=O)(=O)Nc2ccccc2)cc1,-0.21%
9,CCCCCNC(=O)c1cccnc1SCC(=O)Nc1ccccc1OC,54% (active)
10,CCOC(=O)c1ccc(NC(=S)N2CCCC2)cc1,1.46%
11,S=C1SCN(CCN2CCOCC2)CN1Cc1ccccc1,86.7% (active)
12,O=C(CCc1nnc(CCCCc2ccccc2)o1)NC(c1cccnc1)C(F)(F)F (configuration not stated),11.3%
13,O=C(N/N=C/c1ccc(OCC2COCCO2)cc1)c1ccc(Br)cc1 (configuration not stated),40.5%
14,Cc1cccc(C)c1NC(=O)CSc1ccc([N+](=O)[O-])cn1,-1.31%
15,COCc1ccc(C(=O)N2CCc3c([nH]c4ccccc34)C2c2ccccn2)s1 (configuration not stated),13.5%
16,O=C(NC(=S)Nc1ccc(S(=O)(=O)Nc2ncccn2)cc1)c1cccc(Br)c1,-8.62%
17,CCCC(O)(CCC)C(=O)NN(C(=O)CCl)c1cccc(C)c1,82.9% (active)
18,COc1ccc(-c2nn(-c3ccccc3)cc2C(=O)Nc2nccs2)cc1OC,21.8%
19,O=C(CN1CCCCCC1)N1c2ccccc2Sc2ccc(C(F)(F)F)cc21,46%
20,CCCCCOC(=O)C1=C(C)Nc2nnnn2C1c1ccc(OC)c(OC)c1OC (configuration not stated),92.7% (active)
21,c1ccc(-c2noc(-c3cccs3)n2)nc1,-1.93%

row,Structure (SMILES),inhibition
1,CCN(CCCNC(=O)CCn1c(=O)[nH]c2ccsc2c1=O)c1ccccc1,-5.73%
2,Cc1c(Cl)cccc1NC(=S)NCc1ccc2c(c1)OCO2,81.5% (active)
3,OCC1(Cc2ccccc2)CCN(Cc2cc3ccccc3o2)CC1,84.5% (active)
4,COc1cc(OC)c(C(=O)Nc2ccccc2-c2ccccc2)cc1OC,82.5% (active)
5,O=C(COc1ccccc1[N+](=O)[O-])NC1CC1,-4.5%
6,CC(=O)c1c(-c2ccccc2)c2ccccc2[nH]c1=O,-2.95%
7,COC(=O)c1ccc(NC(=O)c2ccco2)cc1,-5.73%
8,CCN(CC)c1ccc2cc(C(=O)O)c(=O)oc2c1,22.2%
9,C/C(CC(=O)N1CCN(C=O)CC1)=N\NC(=O)c1ccc(Br)cc1,-4.54%
10,CN1/C(=C\C=C2\N=C(c3ccc(F)cc3)OC2=O)C(C)(C)c2ccccc21,63.4% (active)
11,Cc1nn(-c2ccccc2)c2sc(C(=O)N(Cc3ccco3)C(C)C(=O)NC(C)(C)C)cc12 (configuration not stated),85.5% (active)
12,COc1cc(COCC(O)CN2CCN(Cc3ccc4c(c3)OCO4)CC2)cc(OC)c1OC (configuration not stated),2.04%
13,COc1ccc(CCn2ccc(O)c(Cc3ccc(Cl)cc3Cl)c2=O)cc1OC,7.61%
14,N#Cc1ccc(C(=O)Nc2cccc3cccnc23)c(F)c1,-0.23%
15,Cc1cc(C)cc(C(=O)NCC(=O)OCC(=O)N2CCCCC2)c1,-9.27%
16,Cc1oc2cc([N+](=O)[O-])c(O)c([N+](=O)[O-])c2c1C(=O)c1ccc(Br)cc1,-8.1%
17,Cc1ccsc1C1C(C#N)=C(N)OC2=C1C(=O)CC(C)C2 (configuration not stated),5.83%
18,Cc1cccc(-c2ncc(CN3CCC(CO)(CCCc4ccccc4)CC3)cn2)c1,15.9%
19,Cc1ccc2nc(Nc3ncc4c(n3)CC(C)(C)CC4=O)nc(C)c2c1,9.71%
20,CC(C)(C)NC(=O)c1ccc(Cn2cc(C(F)(F)F)ccc2=O)cc1,-0.17%
21,CCOC(=O)C(=Cc1ccccc1OC)C(=O)OCC,53.7% (active)

row,Structure (SMILES),inhibition
1,Cc1cc(NC(=O)/C=C/C(=O)N(c2ccccc2C)C(C(=O)NC2CCCC2)c2ccc(F)cc2)no1 (configuration not stated),71.3% (active)
2,N/C(=N\OC(=O)Cc1ccc([N+](=O)[O-])cc1)c1ccccn1,98.7% (active)
3,COc1cc(OC)nc(N/N=C(\c2ccccc2)c2ccncc2)n1,-5.12%
4,COc1ccc(S(=O)(=O)N(C)CC(=O)N2CCCC2)cc1Cl,-0.12%
5,Cc1ccc(OCc2n[nH]c(=S)n2-c2ccc(C)cc2)cc1,1.58%
6,C=C1C2C[C@H](O)C(C)(C)[C@@]2(O)[C@H](O)C[C@]23C[C@@](C)(O)[C@H](CC[C@H]12)[C@H]3O (some centres not stated),-5.47%
7,CCCCCC(=O)Nc1ccc(C(=O)N/N=C/c2ccc([N+](=O)[O-])cc2)cc1,34.7%
8,COc1ccc(NC(=O)CSc2nnc(-c3ccccc3F)n2C2CC2)cc1S(N)(=O)=O,2.82%
9,CCCCNC(=O)N1CCN(S(C)(=O)=O)CC1,-0.76%
10,COc1ccc(CN(C(=O)c2cccs2)c2nccs2)cc1OC,0.69%
11,O=C1N=C(N2CCOCC2)S/C1=C\C=C/c1ccccc1,7.77%
12,COc1cc(/C=C/C(=O)N2c3ccccc3Sc3ccc(C(F)(F)F)cc32)cc(OC)c1OC,81.2% (active)
13,Cc1ccc(N(C(=O)c2sc(C)nc2C)C(C(=O)NC(C)(C)C)c2ccncc2)cc1 (configuration not stated),-0.8%
14,Cc1ccc(NC(=S)NCc2ccccc2Cl)c(C)c1,22.1%
15,CCOC(=O)C(CC)/C(C)=N\NC(=O)c1cccc(C)c1 (configuration not stated),-5.28%
16,CC(=O)Nc1ccc(OCC(O)CN2CCN(c3ccccc3Cl)CC2)cc1 (configuration not stated),-1.4%
17,COc1cc(/C=N/N=C(\N)c2nonc2N)cc(OC)c1OC,13.2%
18,CN(CCOc1ccc(Br)cc1)CC(=O)Nc1cccc(S(=O)(=O)NC2=NCCC2)c1,-1.24%
19,CC1CCCCN1CC(=O)NCc1ccc2c(c1)OCO2 (configuration not stated),4.4%
20,COc1ccc(C)cc1NC(=O)CSc1nnc(CC(=O)Nc2ccccc2F)n1C,-0.88%
